Among all 360,000 compounds or so, about 11,000 (3.1%) were called active. Not shown: some 2% with an inconclusive outcome. Rule as the data show it: active = fluorescence intensity above about 16000; inconclusive = no clear call, values can overlap the other calls; inactive = below that. Many of the other results were omitted from the sample, so actives are more common in it than they were.

This assay in a line: counter-screen for toxin protease inhibitors: compound fluorescence, primary screen, artefact control for toxin protease inhibitor project, biochemical, multiplex microsphere, HTS (AID 624483). The conditions noted are these: compound autofluorescence counterscreen, microsphere flow cytometry; active compounds read high. For orientation: The purpose of a counterscreen is to sort out artefacts and off-target activity.
`Cc1ccc(NC(=O)c2oc(=O)c3ccccc3c2-c2ccccc2)c(C)c1`: the fluorescence intensity is 2070 (inactive).

For `CCN(c1ccccc1)S(=O)(=O)c1ccc(C(=O)Nc2ccccc2OC)cc1`, the fluorescence intensity is 3100 (inactive).

For `O=C(Nc1ccc(Cl)cn1)c1cnn2cccnc12`, the fluorescence intensity is 4840 (inactive).

Turning to `COc1ccc(CNC(=O)CN2C(=O)NC3(CCCc4sccc43)C2=O)cc1` (stereo not given), the fluorescence intensity is 5880 (inactive).

Regarding `COC(CNC(=O)c1ccc2c(c1)ncn2-c1cc(C)cc(C)c1)OC`, the fluorescence intensity is 3480 (inactive).

As to `CC1(C(=O)NS(=O)(=O)c2ccccc2)CCN1C(=O)c1ccccc1` (stereo not given), the fluorescence intensity is 3830 (inactive).

Regarding `O=C(c1ccc(Cl)cc1)c1ccc(OCC(O)CN2CCCCC2)cc1` (stereo not given), the fluorescence intensity was 4210 (inactive).

Regarding `Cc1ccc(-c2cnc(C(O)c3cc(Cl)cc(Cl)c3)[nH]2)cc1` (stereo not given), the fluorescence intensity is 2960 (inactive).

For `CN(C(=O)c1c(Cl)cnn1C)C12CC3CC(CC(C3)C1)C2`, the fluorescence intensity is 2490 (inactive).

With `CCNC(=S)Nc1ccc2c(c1)c(=O)n(C)n2Cc1ccc(Cl)cc1`, the fluorescence intensity is 3690 (inactive).

On to `COC(=O)c1ccc(CNC(=O)c2ccc3oc(C(C)C)nc3c2)cc1`, for which the fluorescence intensity is 6320 (inactive).

For the molecule `CCOC(=O)N1CCC(NC(=O)CCc2ccccc2)CC1`, the fluorescence intensity is 3630 (inactive).

Regarding `COc1ccc(C(=O)CN(C(=O)c2ccc(Cl)cc2)N2C(=O)c3ccccc3C2=O)cc1`, the fluorescence intensity is 17500 (active).

As for `Cc1cc2nc(-c3ccco3)c(Cc3cccc(F)c3)n2c(C)c1Br`, the fluorescence intensity is 5860 (inactive).

As for `CCOC(=O)C1=C(CCc2ccccc2)NC(=O)NC1c1ccc2ccccc2c1` (stereo not given), the fluorescence intensity is 3820 (inactive).

For the molecule `CCN(CC)C(=O)c1sc2nc(-c3ccccc3)ccc2c1N`, the fluorescence intensity is 4300 (inactive).

Consider `COc1cccc(NC(=O)C2(C)CCN2Cc2ccccc2Cl)c1` (stereo not given), for which the fluorescence intensity is 3880 (inactive).

As to `CN(C)c1ccc(C(CC(=O)O)C(=O)O)cc1` (stereo not given), the fluorescence intensity is 1950 (inactive).

`O=C(NCC1CCCO1)C(C(=O)c1ccccc1)n1cc(Cl)ccc1=O` (stereo not given): the fluorescence intensity was 19700 (active).

Consider `CCOc1cc2[nH]c(=S)n(CCCN3CCCC3=O)c(=O)c2cc1OCC`, for which the fluorescence intensity is 5800 (inactive).

With `COCCn1c(CN(Cc2ccccc2)Cc2ccccc2)nc2c1c(=O)n(C)c(=O)n2C`, the fluorescence intensity was 5270 (inactive).

As to `CS(=O)(=O)c1ccc2c(c1)SC1=NC(=O)/C(=C/c3ccco3)C(=N)N12`, the fluorescence intensity is 20000 (active).

As for `O=C(Nc1ccc2c(c1)OCCO2)C(C1CC1)N1CCC(Cc2ccccc2)CC1` (stereo not given), the fluorescence intensity is 5440 (inactive).

Take `CCOC(=O)c1cnc2nc(SCc3ccccc3Cl)[nH]n2c1=O`: the fluorescence intensity is 4010 (inactive).

As to `O=C(CC(=O)N/N=C\c1ccc(F)cc1)NCCc1ccccc1`, the fluorescence intensity was 3990 (inactive).

With `Cc1ccc2c(c1)N(CC(=O)N1CCCc3ccccc31)C(=O)C(C)O2` (stereo not given), the fluorescence intensity was 22200 (active).

As to `O=C(O)c1ccc(COc2c(F)c(F)cc(F)c2F)o1`, the fluorescence intensity is 5310 (inactive).

`COc1cccc(C2/C(=C(/O)c3ccc(F)cc3)C(=O)C(=O)N2CCN(C)C)c1` (stereo not given): the fluorescence intensity is 4550 (inactive).

With `Cc1ccc2c(c1)N(CC(=O)N1CCCC(C)C1)C(=O)CO2` (stereo not given), the fluorescence intensity was 6170 (inactive).

In the case of `Cc1ccc(C(=O)N2CCCC2)c(F)c1F`, the fluorescence intensity is 24700 (active).

Turning to `CCOc1ccc(-c2nc(C)sc2CC(=O)O)cc1`, the fluorescence intensity was 22400 (active).

Consider `COc1cccc(-c2nc3ccc(N4CCN(C)CC4)cc3[nH]2)c1`, for which the fluorescence intensity is 3340 (inactive).

With `CC1CCCN(S(=O)(=O)c2ccc(-c3ccc(=O)[nH]n3)o2)C1` (stereo not given), the fluorescence intensity was 5950 (inactive).

As for `O=C(Nc1cccc2ccccc12)c1[nH]c(-c2ccccc2)c2c1C(=O)N(C1CC1)C2=O`, the fluorescence intensity was 5310 (inactive).

With `Cc1ccc2nc(-c3ccccc3)c(CC3CCCCC3)n2c1`, the fluorescence intensity is 8550 (inactive).

Take `CCOc1ccc(CCN2C(=O)C(=O)N([C@@H](CC(C)C)CN3CCC[C@H]3CN3C(=O)C(=O)NC[C@@H]3Cc3ccccc3)C[C@@H]2CC(C)C)cc1`: the fluorescence intensity is 4830 (inactive).

For the molecule `CCCCn1nc(C(=O)Nc2cccc(C(=O)NC3CC3)c2)c2ccccc2c1=O`, the fluorescence intensity is 3390 (inactive).

`Nc1nc2cc(Cl)ccc2n1N`: the fluorescence intensity was 6290 (inactive).

Consider `CCOCCn1c(C(C)C)nc2ccccc21`, for which the fluorescence intensity is 3860 (inactive).

`CC(C)c1cccc(-c2csc(C(O)c3ccccc3)n2)c1` (stereo not given): the fluorescence intensity is 3800 (inactive).

For `CCOC(=O)N1CCC(O)(c2cc(C)c(C)cc2C)CC1`, the fluorescence intensity is 23000 (active).

In the case of `Cc1[nH]c2ccccc2c1CCN(Cc1cccs1)C(=S)NC(C)(C)C`, the fluorescence intensity is 4220 (inactive).

Take `CC(C)[C@@H](C(=O)OCC(=O)c1ccc2c(c1)NC(=O)CO2)N1C(=O)c2ccccc2C1=O`: the fluorescence intensity is 3880 (inactive).

As for `CC1C/C(=N/NC(=O)c2cccs2)CC(C)(C)C1` (stereo not given), the fluorescence intensity is 23000 (active).

Consider `C/C(=N/NC(=O)c1ccn(C)n1)c1ccncc1`, for which the fluorescence intensity was 4250 (inactive).

Regarding `Cc1ccc2c(c1)N(CC(=O)NCCc1ccc(Cl)cc1)C(=O)c1cccnc1O2`, the fluorescence intensity is 5070 (inactive).

Consider `COc1cc(/C=N/N2CCN(c3ccccc3)CC2)ccc1OC(C)=O`, for which the fluorescence intensity is 4030 (inactive).

`CCOC(=O)CSc1ccccn1`: the fluorescence intensity is 2150 (inactive).

For the molecule `O=C(NCc1cccnc1)c1cc(C2CCCN(C(=O)C3CCCCC3)C2)on1` (stereo not given), the fluorescence intensity is 3680 (inactive).

For the molecule `Cc1ccc(C(=O)CSc2nc3ccccc3c(=O)n2N)o1`, the fluorescence intensity was 19100 (active).

As for `CN(CC(=O)Nc1ccccc1Cl)C(=O)COc1cccc2c1OC(C)(C)C2`, the fluorescence intensity is 5770 (inactive).

As to `CCOc1nc(-c2ccc(OC)cc2)ccc1-c1noc(-c2cc(OC)c(OC)c(OC)c2)n1`, the fluorescence intensity was 20200 (active).

For the molecule `COc1ccc(OC)c(CN2C(=O)CCC2(C)C(=O)NC2CCCCCC2)c1` (stereo not given), the fluorescence intensity was 23000 (active).

Turning to `COC(=O)c1ccccc1NS(=O)(=O)c1ccc2[nH]c(=O)[nH]c2c1`, the fluorescence intensity is 2520 (inactive).

Regarding `CCOc1ccc2c(c1)cc(CN(C(=O)CC)C1CCCCC1)c1nnnn12`, the fluorescence intensity is 3990 (inactive).

For the molecule `COc1ccc(C(C#N)N2N=C(C)CC2(C)C)cc1` (stereo not given), the fluorescence intensity was 4130 (inactive).

Consider `CCN(CC)c1ccc(NC(=O)CCc2nnc3ccc(N4CCCCC4)nn23)c(C)c1`, for which the fluorescence intensity is 4470 (inactive).

Take `Cc1nc2c(OCc3ccc(Cl)cc3Cl)cccn2c1N(C)CC1CC1`: the fluorescence intensity is 3540 (inactive).

On to `Cc1ccc(-c2noc(CSc3nnc(-c4cccs4)n3C)n2)cc1`, for which the fluorescence intensity is 9700 (inactive).

As for `C=CCC[C@H](CCCCC)OC(=O)/C=C/[C@H](O)[C@@H](O)C[C@@H](O)CC=C`, the fluorescence intensity is 4110 (inactive).

Consider `CCOC(=O)N1CCN(C(=S)Nc2ccc(C)cc2C)CC1`, for which the fluorescence intensity was 2140 (inactive).

As to `Cc1cccc(N2CCN(C(=O)/C=C/c3ccco3)CC2)c1C`, the fluorescence intensity is 2640 (inactive).

Take `Cc1cc(C)cc(NC(=O)CN2C(=O)c3ccccc3C2=O)c1`: the fluorescence intensity is 4110 (inactive).

On to `CC(C)C1CC2=C(C(=O)OC(C)(C)O2)C(c2ccc(F)cc2)O1` (stereo not given), for which the fluorescence intensity is 5880 (inactive).

On to `COC(=O)c1sccc1N/N=C(\C)c1ccc(F)c(Cl)c1`, for which the fluorescence intensity was 22300 (active).

Regarding `O=C(c1ccc(CN2CCOCC2)cc1)N1CCN(c2ccccc2F)CC1`, the fluorescence intensity was 3620 (inactive).

For the molecule `O=C1NC[C@H](CCCCN2C[C@H](Cc3ccc(O)cc3)N(CCc3ccccc3)C(=O)C2=O)N(CCc2ccccc2)C1=O`, the fluorescence intensity is 5840 (inactive).

As for `OC[C@@H]1CN(Cc2ccc(-c3ccccc3)cc2)C[C@H](n2cnc3c(NC4CCCC4)ncnc32)O1`, the fluorescence intensity is 3740 (inactive).

For `COCCNCCOCCOc1cccc(OC)c1`, the fluorescence intensity is 2470 (inactive).

Turning to `CCCCC[C@@H]1C=C(C(=O)OCC)[C@H](c2ccccc2)N1S(=O)(=O)c1ccc(C)cc1`, the fluorescence intensity is 6420 (inactive).
